Source: PubChem BioAssay (NCATS)
Several values for one entry are separate records, joined by “and”; a condition that tells them apart may be missing. Equal entries are not always repeated. Unmarked numbers belong to inactive results. Results filed as inconclusive are left out. Where a call stands in place of a potency, no number is given. Activity calls are given as the source filed them. Unless noted, the call rests on the fitted dose curve; in most records, active means well fitted curve in the direction sought with a large enough effect; inconclusive means small, poorly fitted or top-dose-only effect, or another doubt; inactive means no such curve, though single readings can be large; an effect the other way counts as inactive or inconclusive.

Legend:
astro = control astrocytes; test: Drug repurposing screens with cells derived from glioblastoma tumor samples (AID 1345199); conditions: viability, ATP luminescence, 48 h; series mostly up to 45.9 µM; further: nearly all actives have a fitted effect of over 40% in size; further: potency means the concentration at half of the fitted maximal effect
In short: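 Primary testing used CD133+ neurospheres from four GBM patients, seven concentrations, 48 h exposure and ATP-based viability; confirmation added three slower-growing patient lines.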

[1] = qHTS assay to identify inhibitors of the type 1 interferon - major histocompatibility complex class I in skeletal muscle: Counter screen cell viability and HiBit confirmation (AID 1347412); conditions: iHSKM muscle cells + IFN-b, HiBiT or CellTiter-Glo, 24 h; Potency: HiBiT unless noted; Viability, at 45.9 µM (top of the series); further: nearly all actives have a fitted effect of over 60% in size; further: potency means the concentration at half of the fitted maximal effect
In short: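 Human myoblast knock-in line, 4.0 ng/ml IFN-beta stimulation, 24 h compound treatment. Endpoints: HiBiT lytic luminescence (HLA-B level) and CellTiter Glo (ATP). Dosing 12 concentrations, 3-fold steps, 46 uM highest final.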

[2] = biological target: Nuclear receptor subfamily 1 group I member 2 (Rattus norvegicus) (UniProt Q9R1A7); test: qHTS assay for small molecule activators of the rat pregnane X receptor (rPXR) signaling pathway (AID 651751; call rule not given here); conditions: rPXR reporter cells, luciferase (One-Glo), 24 h
Chain of Nuclear receptor subfamily 1 group I member 2 (Rattus norvegicus) (Q9R1A7 whole entry, looked up): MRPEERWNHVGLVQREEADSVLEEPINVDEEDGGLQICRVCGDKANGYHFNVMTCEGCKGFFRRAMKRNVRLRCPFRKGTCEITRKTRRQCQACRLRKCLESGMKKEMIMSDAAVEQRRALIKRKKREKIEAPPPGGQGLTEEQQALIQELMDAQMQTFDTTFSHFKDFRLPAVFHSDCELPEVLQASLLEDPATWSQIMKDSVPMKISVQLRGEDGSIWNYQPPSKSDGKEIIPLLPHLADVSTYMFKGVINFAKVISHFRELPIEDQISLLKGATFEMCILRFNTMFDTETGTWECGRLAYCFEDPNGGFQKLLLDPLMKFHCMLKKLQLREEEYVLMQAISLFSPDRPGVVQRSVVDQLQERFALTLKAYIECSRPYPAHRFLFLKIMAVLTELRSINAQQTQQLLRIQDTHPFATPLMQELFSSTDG

[3] = qHTS assay for small molecule activators of the human pregnane X receptor (PXR) signaling pathway (AID 720659; call rule not given here)

## CC1(C)CCC(NC(=O)[C@@H](N)CCC(=O)O)CC1
astro
  Potency: inactive

## CN(C)CC/C=C1/c2ccccc2COc2ccc(CC(=O)O)cc21
astro
  Potency: inactive

## CCN(CCCc1ccccc1)CCCc1ccccc1
astro
  Potency: inactive

## CC(=O)Oc1ccc(C(=C2CCCCC2)c2ccc(OC(C)=O)cc2)cc1
astro
  Potency: inactive

## CN1CCC[C@@H]1c1cccnc1
astro
  Potency: inactive

## C[C@H]1[C@H](NC(=O)/C(=N/OC(C)(C)C(=O)O)c2csc(N)n2)C(=O)N1S(=O)(=O)O (stereo in doubt)
astro
  Potency: inactive

## CCOc1ccc(NC(=O)CC(C)O)cc1 (centres undefined)
astro
  Potency: inactive

## NC(CO)(CO)CO
astro
  Potency: inactive

## CC(=O)O[C@]1(C(C)=O)CC[C@H]2[C@@H]3C[C@H](C)C4=CC(=O)CC[C@]4(C)[C@H]3CC[C@@]21C
astro
  Potency: inactive

## COc1cc(/C=C/C(=O)O[C@H]2CC[C@]34C[C@]35CC[C@]3(C)[C@@H]([C@H](C)CCC=C(C)C)CC[C@@]3(C)[C@@H]5CC[C@H]4C2(C)C)ccc1O
astro
  Potency: 17.8 µM (active)

## CC(C)n1nc(-c2cc3cc(O)ccc3[nH]2)c2c(N)ncnc21
[1]
  Potency: 3.52 µM (active)

## CCCCCCc1ccc(O)cc1O
[2]
  max response: -4.98% and -0.286%
[3]
  outcome: inactive

## Nc1ccc(C(=O)O)cc1
astro
  Potency: inactive
[2]
  max response: -6.06%
[3]
  outcome: inactive

## COc1cc(NS(C)(=O)=O)ccc1Nc1c2ccccc2nc2ccccc12
astro
  Potency: 11.2 µM (active)

## CC(=O)OCC(=O)[C@@]1(O)CC[C@H]2[C@@H]3CCC4=CC(=O)C=C[C@]4(C)[C@H]3[C@@H](O)C[C@@]21C
astro
  Potency: inactive
[1]
  Potency: inactive

## O=C(O)CCCCC(=O)O
astro
  Potency: inactive
[2]
  max response: -0.0429%
[3]
  outcome: inactive

## COc1cccc2c1C(=O)c1c(O)c3c(c(O)c1C2=O)C[C@@](O)(C(C)=O)C[C@@H]3O[C@H]1C[C@H](N)[C@H](O)[C@H](C)O1
[1]
  Potency: 0.442 µM (active)
[2]
  max response: -12.1%
[3]
  outcome: inactive

## CN(C)C(=S)SC(=S)N(C)C
astro
  Potency: inactive
[2]
  max response: -1.67%

## CCCCC(=O)O[C@]1(C(=O)CO)CC[C@H]2[C@@H]3CCC4=CC(=O)CC[C@]4(C)[C@H]3[C@@H](O)C[C@@]21C
astro
  Potency: inactive
[1]
  Potency: inactive

## C=C(CC)C(=O)c1ccc(OCC(=O)O)c(Cl)c1Cl
[2]
  max response: -15%
[3]
  outcome: inactive

## CC(C)(Oc1ccc(Cl)cc1)C(=O)O
astro
  Potency: inactive
[2]
  max response: -4.53%
[3]
  outcome: inactive

## CC(=O)Oc1ccc(C(c2ccc(OC(C)=O)cc2)c2ccccn2)cc1
[2]
  max response: -3.28%

## Oc1ccc(O)cc1
[2]
  max response: -4.09%
[3]
  outcome: inactive

## NC(=NCCCCCCN=C(N)/N=C(\N)Nc1ccc(Cl)cc1)/N=C(\N)Nc1ccc(Cl)cc1
astro
  Potency: 11.2 µM (active)
[3]
  outcome: inactive

## CC/C(=C(/CC)c1ccc(O)cc1)c1ccc(O)cc1
[2]
  max response: 1.62% and -5.34%

## Oc1c(Cl)cc(Cl)cc1Sc1cc(Cl)cc(Cl)c1O
astro
  Potency: 10 µM (active)
[3]
  outcome: inactive

## Cc1cc(=O)n(-c2ccccc2)n1C
astro
  Potency: inactive
[2]
  max response: 0.521%
[3]
  outcome: inactive

## C[C@]12C=CC(=O)C=C1CC[C@@H]1[C@@H]2[C@@H](O)C[C@@]2(C)[C@H]1CC[C@]2(O)C(=O)CO
astro
  Potency: inactive
[1]
  Potency: inactive

## C[C@]12CCC(=O)C=C1CC[C@H]1[C@@H]3CC[C@](O)(C(=O)CO)[C@@]3(C)C[C@H](O)[C@@]12F
astro
  Potency: inactive
[1]
  Potency: inactive

## CC(=O)OCC(=O)[C@@]12N=C(C)O[C@@H]1C[C@H]1[C@@H]3CCC4=CC(=O)C=C[C@]4(C)[C@H]3[C@@H](O)C[C@@]12C
astro
  Potency: inactive
[1]
  Potency: inactive

## COc1cccc2c1C(=O)c1c(O)c3c(c(O)c1C2=O)C[C@@](O)(C(=O)CO)C[C@@H]3O[C@H]1C[C@H](N)[C@H](O)[C@H](C)O1
[2]
  max response: 0.888% and 0.44%
[3]
  outcome: inactive

## C=CCc1ccc(O)c(OC)c1
astro
  Potency: inactive
[2]
  max response: -0.084% and 3.11%
[3]
  outcome: inactive

## CC(=O)OCC(=O)[C@@]12OC(C)(C)O[C@@H]1C[C@H]1[C@@H]3C[C@H](F)C4=CC(=O)C=C[C@]4(C)[C@@]3(F)[C@@H](O)C[C@@]12C
[1]
  Potency: inactive

## COc1cc(C=C2CCC/C(=C\c3ccc(O)c(OC)c3)C2=O)ccc1O
astro
  Potency: 20 µM (active)
[1]
  Potency: inactive
